Measurements from PubChem BioAssay (NCI).
The panel holds about 79,000 compounds, 15% with a hit somewhere; the sample as a whole holds those more often. A number with no mark means an inactive call. Active and inactive are the calls of the source. Rule as the data show it: active = growth inhibition above about 70%; inactive = the rest.

Key:
[1] = NCI Yeast Anticancer Drug Screen. Data for the rad50 strain (AID 155);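 also: 0% = growth of vehicle-only cultures of the same strain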; conditions: S. cerevisiae rad50 strain growth inhibition, active compounds read high
Procedure, shortened: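 Compounds were tested on a yeast strain with an engineered DNA damage repair alteration; the reported value is growth inhibition normalised to vehicle treatment.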

[2] = NCI Yeast Anticancer Drug Screen. Data for the mec2-1 strain (AID 157); conditions: S. cerevisiae mec2-1 strain, active compounds read high
Procedure, shortened: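 Growth inhibition is read against vehicle-treated controls after compound exposure of the mec2-1 yeast strain, which is defective in DNA damage repair or cell cycle control.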

[3] = NCI Yeast Anticancer Drug Screen. Data for the sgs1 mgt1 strain (AID 161);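 also: 0% = growth of cultures given vehicle only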; conditions: S. cerevisiae sgs1 mgt1 strain, active compounds read high
Procedure, shortened: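 Growth of a repair-deficient yeast mutant was monitored after compound treatment and expressed as inhibition relative to vehicle-treated cultures.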

[4] = NCI Yeast Anticancer Drug Screen. Data for the cln2 rad14 strain (AID 165);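 also: 0% = growth equal to vehicle treated cultures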; conditions: S. cerevisiae cln2 rad14 strain, active compounds read high
Procedure, shortened: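 Growth inhibition, relative to vehicle-treated controls, is the read-out. The test organism is a yeast strain with defined genetic alterations, cln2 rad14.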

[5] = NCI Yeast Anticancer Drug Screen. Data for the bub3 strain (AID 167); conditions: S. cerevisiae bub3 mutant strain, active compounds read high
Procedure, shortened: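 Growth of a checkpoint-deficient yeast mutant is measured after compound exposure. Values represent inhibition relative to vehicle.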

[6] = NCI Yeast Anticancer Drug Screen. Data for the mlh1 rad18 strain (AID 175); conditions: S. cerevisiae mlh1 rad18 strain growth inhibition, active compounds read high
Procedure, shortened: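 Cells of a genetically altered yeast strain, deficient in DNA damage repair, were treated with compound. Their growth was then compared with that of vehicle-treated cultures to give inhibition.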

[7] = at 5.0 µM (retest, dose inferred, filed as 0.5)
[8] = at 50.0 µM (retest, dose inferred, filed as 5.0)

Compound | growth inhibition [1, 7] | growth inhibition [1, 8] | growth inhibition ([1]; at 50.0 µM) | growth inhibition [2, 7] | growth inhibition [2, 8] | growth inhibition ([2]; at 50.0 µM) | growth inhibition [3, 7] | growth inhibition [3, 8] | growth inhibition ([3]; at 50.0 µM) | growth inhibition [4, 7] | growth inhibition [4, 8] | growth inhibition ([4]; at 50.0 µM) | growth inhibition [5, 7] | growth inhibition [5, 8] | growth inhibition ([5]; at 50.0 µM) | growth inhibition [6, 7] | growth inhibition [6, 8] | growth inhibition ([6]; at 50.0 µM)
O=C1C(C(Nc2ccccc2)c2ccccc2)=C([O-])c2ccccc21.O=C1C(C(Nc2ccccc2)c2ccccc2)=C([O-])c2ccccc21.[Ni+2] (configuration not stated) | 57% | 81% (active) | 63.3% | 33% | 55% | 71% (active) | 49% | 80% (active) | 36.6% | 46% | 46% | 55.8% | 51% | 84% (active) | 73.8% (active) | 39% | 81% (active) | 63.1%
O=c1oc2cc(O)ccc2c(O)c1C(c1ccc(/C=C/c2ccccc2)cc1)c1c(O)c2ccc(O)cc2oc1=O | 43% | 98% (active) | 89% (active) | 19% | 99% (active) | 91.8% (active) | -20% | 97% (active) | 89.8% (active) | 14% | 98% (active) | 90.7% (active) | 15% | 42% | 86% (active) | 8% | 99% (active) | 92.5% (active)
COC(=O)[C@]1(C)CCC[C@]2(C)[C@H]3CC4OO[C@@]3(CC[C@H]21)[C@H]1O[C@@]41C(C)C | 98% (active) | 99% (active) | 92.5% (active) | 99% (active) | 99% (active) | 93.4% (active) | 99% (active) | 100% (active) | 93.7% (active) | 92% (active) | 99% (active) | 92.2% (active) | 98% (active) | 99% (active) | 91.8% (active) | 98% (active) | 99% (active) | 92.3% (active)
C/C=C1/C(=O)O[C@]23C=C[C@@H]4C(C(=O)OC)=CO[C@H](O[C@@H]12)[C@@H]43 | 28% | 82% (active) | 91.9% (active) | 41% | 98% (active) | 93.8% (active) | 63% | 98% (active) | 93.6% (active) | 32% | 64% | 89.5% (active) | 61% | 96% (active) | 92.5% (active) | 88% (active) | 98% (active) | 66%
CC1(OO)CCC2CC1C2(C)C (configuration not stated) | 9% | 77% (active) | 90.2% (active) | 6% | 99% (active) | 99.6% (active) | -2% | 68% | 99.4% (active) | 4% | 65% | 82.7% (active) | -1% | 95% (active) | 99.5% (active) | 13% | 94% (active) | 98.2% (active)
CN1CCN(c2ccc3nc(-c4ccc5nc(CCCc6ccc(N(CCCl)CCCl)cc6)[nH]c5c4)[nH]c3c2)CC1 | 98% (active) | 98% (active) | 90.5% (active) | 99% (active) | 99% (active) | 90.8% (active) | 100% (active) | 99% (active) | 92.2% (active) | 97% (active) | 99% (active) | 91% (active) | 99% (active) | 99% (active) | 91.7% (active) | 98% (active) | 98% (active) | 89.5% (active)
CC(=O)O[C@@H]1[C@@H](O)[C@H]2O[C@@H]3C=C(C)C(=O)[C@@H](O)[C@]3(CO)[C@]1(C)[C@]21CO1 | 14% | 85% (active) | 48.7% | 22% | 93% (active) | 20.1% | 13% | 90% (active) | 62.4% | 33% | 92% (active) | 23.5% | 8% | 90% (active) | 85% (active) | 18% | 95% (active) | 83.3% (active)
COC(=O)[CH2][Sn]([CH2]C(=O)OC)([CH]1CCCCC1)[CH]1CCCCC1 | 3% | 65% | 98.4% (active) | -3% | 45% | 97.2% (active) | 2% | 69% | 99.2% (active) | 5% | 33% | 98% (active) | 1% | 59% | 97.2% (active) | 2% | 48% | 98.5% (active)
CC(C)c1ccc(C(C)C)c(C(=O)CN2CCOCC2)c1 | 4% | 13% | 41.1% | 8% | 34% | 34.8% | 3% | 19% | 42.6% | -1% | 2% | -3.3% | 3% | 17% | 97.8% (active) | 5% | 20% | 35.4%
